Screening results (PubChem)
The entries come from a sample that favours hits as a whole.
Dicer inh: inhibitors of Dicer pre-microRNA processing, primary screen, biochemical, cat-ELCCA, chemiluminescence. AID 1347074, 2019. z-score at 25 µM. 47,000 tested, 6% active. cat-ELCCA pre-miR-21 Dicer processing; hits give high values. Endoribonuclease Dicer (Homo sapiens), Q9UPY3; in the data active means z-score above about 3, passing the limit was not always enough;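 further: plate controls were vehicle for no effect and no enzyme for full effect; higher signal means more uncleaved substrate so more Dicer inhibition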
* marks the source's active call; other numbers are inactive results.

SMILES	Dicer inh
Cc1nc2n(CCN3CCOCC3)c3ccccc3n2n1	1.19
N#Cc1nc(-c2ccc(F)cc2)oc1N1CCOCC1	-0.48
Cc1ccc(S(=O)(=O)Nc2ccc(O)c(Br)c2)cc1	1.43
C=CCN1C(=O)NC2(CCCCC2)C1=O	0.27
CC(C(=O)O)c1cccc(Oc2ccccc2)c1 (centres undefined)	-0.07
Cn1c(=O)c2c(nc(Br)n2Cc2ccc(Cl)cc2)n(C)c1=O	4.21*
C=CCNc1oc(COc2ccccc2F)nc1C#N	0.35
Cn1c(SCc2csc(COc3ccc(C4SCCS4)cc3)n2)nnc1C(F)(F)F	-0.96
CC(C)(ONC(=O)Nc1ccccc1Cl)C(=O)O	-0.32
Cc1cc2n(n1)C(c1cccc(O)c1O)Nc1ccccc1-2 (centres undefined)	20.9*
CC(=O)Nc1nc(-c2ccc3ccccc3c2)cs1	0.21
Cn1ncc2c(c(SCc3ccc(Cl)cc3Cl)nn2C)c1=O	-1.23
Cc1cc(C)c2nc(-c3ccc(C(F)(F)F)cc3)oc(=O)c2c1	-1.29
CCCCCOC(=O)C1=C(C)NC2=C(C(=O)CCC2)C1c1ccc(OCC)c(OC)c1 (centres undefined)	4.16*
CCC(C)c1ccc(NCN2C(=O)c3ccccc3C2=O)cc1 (centres undefined)	3.11*
C[C@]12CCC(=O)C=C1CC[C@@H]1[C@@H]2CC[C@@]2(C)[C@H]1CC[C@]2(O)C(=O)CO	3.28*
c1ccc(Nc2nc(CN3CCCCC3)cs2)cc1	0.99
COc1ccc(-c2nc3n(n2)C(=O)CC(c2cccc4ccccc24)S3)cc1 (centres undefined)	4.24*
O=C1CCCc2c1cc(C(=O)NC1CCSC1=O)c(=O)n2-c1ccccc1 (centres undefined)	1.18
Cc1ccc2ccc(C(Nc3ccccn3)c3ccc(F)cc3)c(O)c2n1 (centres undefined)	5.62
COc1ccc(C2=NN(C(=O)CCCC(=O)O)C(c3ccc(Cl)cc3)C2)cc1OC (centres undefined)	-1
CCCOC(=O)C1=C(C)NC2=C(C(=O)CC(C)(C)C2)C1c1cccnc1 (centres undefined)	0.87
Brc1ccc2c(c1)CN(C1CCCCC1)CO2	1.49
CN1CCN(c2nc3c(c(=O)n(C)c(=O)n3C)n2Cc2ccc(F)cc2)CC1	2.76
CCCC1CCC(c2ccc(C(=O)O)cc2)CC1 (centres undefined)	-0.22
SMILES	Dicer inh
CCN(CC)C(=S)Oc1c(C)c(C)nc(=S)n1CCCOC	9.42*
COc1ccc(-c2nc(C#N)c(NCc3ccccc3Cl)o2)cc1	-0.12
CCOC(=O)Cc1c(C)nc2c(C#N)c(C)[nH]n2c1=O	1.38
O=C(O)c1cc2c(ccc3ccccc32)o1	1.01
COC(=O)c1[nH]c(-c2ccccc2)c(C)c1C(=O)OC	1.28
Clc1ccc2ncnc(-c3ccccc3)c2c1	1.31
CN1CCN(c2c3c(nc4ccccc24)C2(C)CCC3C2(C)C)CC1 (centres undefined)	1.07
S=C(NNC(=S)Nc1ccccc1)Nc1ccccc1	13.7*
COc1ccc(OCC(O)CNC(=S)Nc2ccc3c(c2)OCCO3)cc1 (centres undefined)	0.78
COC(=O)c1cc(-c2nc(-c3ccc(Cl)cc3Cl)cs2)c(SC)s1	0.87
Cc1nc(-c2ccccc2)nc(SCCCOc2ccc(Cl)cc2)c1C#N	0.71
Cc1ccc(-n2cccc2/C=C(\C#N)S(C)(=O)=O)c([N+](=O)[O-])c1	0.51
Cc1ccc(C)c(COc2ccc(C)nc2[N+](=O)[O-])c1	0.37
CCOC(=O)c1c(C)n(C)c2cc(-c3ccc(Cl)cc3)c(O)cc12	2.17
COc1ccc2nc(C3C(=O)c4ccccc4C3=O)ccc2c1	0.25
CN(CCc1ccccn1)C(=O)Nc1ccccc1	41.3
NNC(=O)CNC(=O)c1c(F)cccc1F	-2
COc1cccc(N2C(=O)CC(N3CCN(c4ccc(F)cc4)CC3)C2=O)c1 (centres undefined)	-1.38
Fc1ccc(CN2CSC(=S)N(Cc3ccc(F)cc3)C2)cc1	0.7
COc1ccc(OC2C(=O)N(CCc3ccc(F)cc3)C2c2ccc3c(c2)OCO3)cc1 (centres undefined)	3.33*
O=C1/C(=C/c2cccs2)CCCc2ccccc21	0.41
CCCCCCSC1=C(C#N)C(c2ccc(Cl)cc2)CC(=O)N1 (centres undefined)	0.92
CC(C#N)(Nc1ccccc1)c1ccncc1 (centres undefined)	3.38*
CCC(CO)NC(=S)Nc1c(C)cccc1C (centres undefined)	0.03
CCOc1ccc(C2c3c(oc4ccccc4c3=O)C(=O)N2c2ccc(C)cn2)cc1 (centres undefined)	3.61*
SMILES	Dicer inh
CCN(CC)CCNc1nc2c(c(=O)n(C)c(=O)n2C)n1Cc1ccc(Cl)c(Cl)c1	-0.88
COc1cc(C2/C(=C(/O)c3ccc(C)cc3)C(=O)C(=O)N2c2cccnc2)ccc1O (centres undefined)	-0.61
O=c1[nH]c(CN2CCCCC2)nc2c1oc1ccccc12	-0.24
CC(C)(C)c1ccc(N=C(C#N)C2=C(O)c3ccccc3C2=O)cc1	3.07*
COc1ccccc1-c1oc2ccccc2c(=O)c1O	2.88
Cc1ccc(CNC(=O)c2cccnc2Sc2cccc(Cl)c2)cc1	58.8
Cc1ccc(NC2SC(=O)NC2=O)c(C)c1 (centres undefined)	0.59
CC1=CC(C)C2(CO)COC(c3ccc4c(c3)OCO4)C1C2C (centres undefined)	-1.32
Cc1ccc(C2Nn3c(nnc3-c3ccccc3)SC2C(=O)N2CCCCC2C)cc1 (centres undefined)	3*
CCOC(=O)c1sc(N2C(=O)c3oc4ccc(C)cc4c(=O)c3C2c2ccc(F)cc2)nc1C (centres undefined)	0.97
COc1ccccc1Nc1n[nH]c(=S)s1	-0.72
N#CCC(=O)NNC(=S)Nc1ccccc1	-1.23
COc1cccc(C(O)c2nccn2C)c1OC (centres undefined)	3.14
CCOC(=O)Cc1csc(NC(=O)c2cccs2)n1	-0.48
c1ccc(-c2nc3cc4nc(-c5ccccc5)[nH]c4cc3[nH]2)cc1	-0.81
O=C(CC1(O)C(=O)N(CCc2ccccc2)c2ccc(Br)cc21)c1cccs1 (centres undefined)	3
N#C/C(=C\Nc1cc(C(F)(F)F)cc(C(F)(F)F)c1)S(=O)(=O)c1ccccc1Cl	-1.43
NS(=O)(=O)c1ccc(CNC2CC(=O)N(c3ccc(Br)cc3)C2=O)cc1 (centres undefined)	22
Cc1c(OCC(=O)O)ccc2c1oc(=O)c1ccccc12	-0.16
O=C(Nc1nc2ccccc2s1)c1cc2ccccc2o1	0.8
CSC(=Nc1ccccc1F)N1CCCCC1	4.81*
CCc1ccc(C2c3c(oc4ccccc4c3=O)C(=O)N2c2ccccn2)cc1 (centres undefined)	1.97
COc1ccc(Cc2nnc3c4cnn(-c5ccc(C)cc5)c4ncn23)cc1	0.11
CC(C)(C)c1cc2nc(C(F)(F)F)cc(NNC(=O)c3ccccc3)n2n1	6.7*
Fc1cccc(Cl)c1Cn1nnc(-c2ccccc2C(F)(F)F)n1	3.1*
SMILES	Dicer inh
CC1=C(C(N)=O)C(c2ccc(Cl)cc2)n2nnnc2N1 (centres undefined)	2
O=C(O)CCC(NC(=O)OCc1ccccc1)C(=O)O (centres undefined)	0.24
O=C(Cn1c(=O)oc2ccccc21)Nc1nnc(SCC(=O)N2CCCCC2)s1	1.05
COc1ccc(C2Nc3c(C)cc(C)cc3-c3cc(C)nn32)cc1O (centres undefined)	4.35*
CC(C)(C)c1cc(-c2nc(-c3ccccc3)no2)n(Cc2ccccc2)n1	-1.67
c1ccc(Cc2cn3cc(-c4ccccc4)nc3s2)cc1	-0.47
C/C(=N\O)c1nnn(-c2cc(C(F)(F)F)ccc2Cl)c1C	-0.4
O=C(N1CCN(CCO)CC1)N1c2ccccc2C=Cc2ccccc21	-0.57
Cc1cc(C)nc(N2N=C(CSc3nnnn3-c3ccccc3)CC2=O)n1	-1.53
COc1ccc(COC(=O)C2=C(C)NC3=C(C(=O)CCC3)C2c2ccc(O)c(OC)c2)cc1 (centres undefined)	1.41
